Assay results taken from ChEMBL document CHEMBL3988442, “University of Dundee, Small-Polar-MMV Screening Library” (2021).
Hit rate of the full screen: of about 48,000 compounds, about 13,000 (27%) showed an effect of 50% or more. Some of the results follow.

The compounds below were run on Wolbachia pipientis (assay: Anti-Wolbachia Cell-Based Screen). Settings: 5 µM.
Type: functional
Set-up: scale not given: in the data most compounds retested in dose-response had high values

Row | SMILES | Percent Effect [%]
1 | COc1ccc(-c2nccn2CC(O)CN2CCCC2)c(F)c1 (centres undefined) | 5.429
2 | CCN(CC1CCCO1)C(=O)Nc1cc(C)ccc1S(C)(=O)=O (centres undefined) | 111.7
3 | N#CCCCS(=O)(=O)NC1(c2ccc(F)cc2)CC1 | 94.21
4 | Cc1ccc(S(=O)(=O)N2CCN(C)C3(CCC(=O)N(C)CC3)C2)s1 (centres undefined) | 14.37
5 | CNC[C@H]1CC[C@H](c2cc(CN(C)S(=O)(=O)N(C)C)n(C)n2)CC1.Cl | 79.31
6 | CS(=O)(=O)NC[C@H]1Cn2c(-c3ccccc3)cnc2CO1 | -16.47
7 | Cc1nn(CCO)cc1CN1CCC(C(C)N2CCCC2)CC1 (centres undefined) | 9.031
8 | CC(C)c1nc(C2CCCN(C(=O)CCCn3cncn3)C2)no1 (centres undefined) | 2.854
9 | CCc1ncc2c(n1)CN(Cc1cn3ccsc3n1)CC2 | 20.43
10 | Cc1nn(C)c2c(N3CCN(C(=O)C4CCC4)CC3)ncnc12 | 3.567
11 | CC1CCCN(Cc2coc(-c3cccc(F)c3)n2)C1 (centres undefined) | -1.096
12 | O[C@H]1[C@H](n2cc(CN3CCCC3)nn2)c2ccccc2C12CCNCC2 | -10.15
13 | Cc1cnn(CCNCc2nc(COc3ccc(F)cc3)no2)c1 | -9.095
14 | CCc1nc(CN(C)Cc2nc(-c3ccccc3Cl)oc2C)no1 | -5.34
15 | NCc1cccc(-c2cccnc2C(=O)NCCCN2CCOCC2)c1 | 156.6
16 | COc1cc(CN(C)C(=O)NCc2nccs2)ccc1SC | -21.32
17 | CCN(CC)CCNC(=O)CCc1c(C)nn(-c2ccccc2Br)c1C | 111.1
18 | Cn1cncc1CNC1CC2(CCN(CC3CC3)CC2)c2ccccc21.O=C(O)C(F)(F)F.O=C(O)C(F)(F)F (centres undefined) | -10.77
19 | CC1c2ncc(CNC(=O)C3CC3)n2CCN1Cc1cnn(C)c1.O=C(O)C(F)(F)F.O=C(O)C(F)(F)F (centres undefined) | -12.81
20 | COc1ccc(S(=O)(=O)NCC(c2cccn2C)N(C)C)c(C)c1 (centres undefined) | 5.566
21 | Cc1ccc2c(c1)C1(CCN(C(N)=O)CC1)CN2CC1CC1 | 104
22 | CC(C)c1ccc(CS(=O)(=O)CC(=O)NCc2ccccc2F)cc1 | -59.22
23 | CCCSc1ncccc1C(=O)NCc1ccc(S(N)(=O)=O)cc1 | 120.7
24 | O=C(Nc1cccn(Cc2ccccc2)c1=O)c1ccncc1F | -8.682
25 | CCN(CC)S(=O)(=O)N1CCCC(c2ccc(C(=O)O)cc2)C1 (centres undefined) | -2.613
26 | O=S1(=O)CCN(c2nc(C3CC3)ns2)CC1 | -15.72
27 | Cc1cc(NC(=O)NCc2ccccn2)n(C)n1 | 11.39
28 | COc1cc(CN2CCN(c3cccc(OC)c3)C(=O)C2)cc(OC)c1 | -15.09
29 | CSc1ccc(CN2CCC(CCC(=O)Nc3ccccc3)CC2)cc1 | 8.024
